# RGS4 inh – inhibitors of human regulator of G protein signaling 4; Transcreener GDP fluorescence polarization, RGS4-accelerated GTP hydrolysis; Potency, µM (highest dose often 114 µM), for inactives: top-dose activity change, negative = inhibition, usual class: inhibitors; 0.039% of 390,000 active; AID 504845; also: potency is read from the fitted curve at half-maximal effect; % is scaled to controls: 0 for no effect and ±100 for the full control effect; nearly all actives have a fitted effect of over 75% in size
#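 MLSMR compounds (23 nl, pin-transferred) preincubated 10 min at room temperature with a 500nM (2x) first reagent, then RGS4 at 900nM (2x) plus Transcreener GDP mix added; fluorescence polarization (620/688 nm) read before and after 90 min at 30 °C.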
# LDHA inh – LDHA (human) enzyme inhibition; purified LDHA, NADH/diaphorase-resazurin fluorescence; stronger effect = lower value; P00338; activity change, % (values are at about 110 or 230 µM); 0.15% of 480,000 active; in the data active = activity change below about -30%; inconclusive = mostly about -25% to -30%;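 also: plate controls were DMSO wells for no effect and wells without enzyme for full effect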
#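 Resorufin fluorescence (ex540/em590), read at 0 and 20 min after diaphorase/resazurin addition, reports the NADH left after a 5 min room-temperature reaction of 2 nM human LDH5 with 0.06 mM NADH and 0.2 mM pyruvate.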
# BRCA1 expr act – increases BRCA1 expression. MCF7-BRCA1-FFLuc reporter, luminescence, 48 h; response scale: scaled: vehicle 0%, 10 µM genistein 100%. Potency, µM (titrated, usually from 46.1 µM), inactives show at the highest dose activation, most hits filed as activators. 1.1% of 380,000 active; also: potency is read from the fitted curve at half-maximal effect; nearly all actives have a fitted effect of over 80% in size
#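 48 h compound treatment of MCF7-BRCA1-FFLuc cells (phenol-red free MEM, 37 °C), then 15 min with luciferase substrate and luminescence imaging.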
# p53 reactivation – re-activators of mutant p53; H1299 p53-A138V BP100-luciferase reporter, luminescence, 24 h; Potency, µM (highest dose often 92.2 µM), without a hit: top-dose activity change, positive = activation, hits mostly activators; 0.063% of 320,000 active; also: potency is read from the fitted curve at half-maximal effect; % of control where 0% means no effect; nearly all actives have a fitted effect of over 45% in size
#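 p53-null H1299 cells stably carrying temperature-sensitive p53-A138V and a BP100-luciferase reporter were pinned with compounds (4-point, 1:5 series) and held 24 hrs at 37 deg C. Luminescence was read 10 min after detection reagent.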
# PTHR1 ag – agonists of human PTHR1 parathyroid hormone receptor; HEK293 GP2 PTHR1 cells, GloSensor cAMP luminescence, 1 h; Potency, µM (series often up to 115 µM), for inactives: at the top dose activation, hits mostly activators; 0.075% of 410,000 active; AID 743266; also: potency is read from the fitted curve at half-maximal effect; nearly all actives have a fitted effect of over 55% in size
# Target sequence (Q03431 whole entry, looked up): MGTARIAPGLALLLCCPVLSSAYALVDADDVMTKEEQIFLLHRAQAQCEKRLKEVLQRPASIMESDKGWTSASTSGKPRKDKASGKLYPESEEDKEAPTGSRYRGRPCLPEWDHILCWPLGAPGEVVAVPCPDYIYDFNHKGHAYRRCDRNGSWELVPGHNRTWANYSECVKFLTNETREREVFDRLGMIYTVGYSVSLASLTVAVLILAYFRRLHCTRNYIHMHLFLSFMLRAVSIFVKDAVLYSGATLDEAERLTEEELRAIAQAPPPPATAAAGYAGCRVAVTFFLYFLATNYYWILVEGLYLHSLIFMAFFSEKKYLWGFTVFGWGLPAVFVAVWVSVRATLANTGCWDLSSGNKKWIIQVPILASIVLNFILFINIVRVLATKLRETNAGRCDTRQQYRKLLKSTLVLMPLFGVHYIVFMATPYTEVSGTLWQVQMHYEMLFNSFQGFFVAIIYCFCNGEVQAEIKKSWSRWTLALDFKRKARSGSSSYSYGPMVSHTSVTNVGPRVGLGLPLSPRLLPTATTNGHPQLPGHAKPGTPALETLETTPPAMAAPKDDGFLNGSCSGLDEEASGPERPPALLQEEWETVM
#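 HEK-293-derived GP2 cells expressing PTHR1 and a GloSensor cAMP reporter, 3,000/well, plated overnight, given luciferin plus IBMX (each 0.5 mM as added) for 1 h at 37 °C, then compound for 1 h at 37 °C. Luminescence was read after 15 min at room temperature.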
# An asterisk follows results filed as active; i = inactive; ? = inconclusive; . = not tested or not shown; ! = a repeat was not active; [ ] = remark or other dose. Shown are actives, neighbours in structure and some others; about 1.1% of the full set was active somewhere. Unless noted, calls follow the shape of the dose curve; as a rule, active = well fitted curve in the direction sought with a large enough effect; inconclusive = small, poorly fitted or top-dose-only effect, or another doubt; inactive = no such curve, though single readings can be large; an effect the other way counts as inactive or inconclusive.
SMILES,RGS4 inh,LDHA inh,BRCA1 expr act,p53 reactivation,PTHR1 ag
CCCCNC(=O)CCC(=O)Nc1ccc2nc(N3CCOCC3)cc(C)c2c1,20%,6,4µM*,20%,-16%
COC(=O)c1ccc(COc2ccc(/C=N/N3CCN(C)CC3)cc2)cc1,-3%,-5,?,-3%,i
CC(O)CNS(=O)(=O)c1cc(C(=O)O)ccc1Br (configuration not stated),.,-1,.,.,.
COc1ccccc1OCC(=O)Nc1sc2c(c1C(N)=O)CCC2,-12%,0,5µM*,14%,-30%
CCOc1ccc(/C=N/n2cnnc2)cc1,-7%,-7,2%,-5%,-17%
COc1ccc(NC(=O)c2ccc3nccnc3c2)cc1,-7%,-2,2.8µM*,?,i
Cc1cc(/C=C(/CCCC(=O)O)c2nc3ccccc3s2)cc(C)c1O,.,0,.,.,.
Nc1ccc2c(c1)CCC(=O)N2,.,6,.,.,.
Cc1cc(C)cc(C(O)c2ncc(-c3ccc(Cl)cc3)[nH]2)c1 (configuration not stated),.,-12,0%,.,-35%
CN=C(NC)NCc1ccc(C(=O)OC)cc1,.,2,.,.,.
O=C(CN1CCCCC1)Nc1nc(-c2ccc(F)c(F)c2)cs1,-2%,-6,7.1µM*,?,-24%
COc1cc(/C=C/c2nc3cc(Cl)ccc3o2)cc(OC)c1OC,.,6,.,.,.
O=C(c1ccccc1)c1ccc2c(c1)OCCCO2,5%,-4,1.4µM*,?,-15%
O=C(Cc1cccc2ccccc12)N(Cc1ccc2cc[nH]c2c1)C1CC1,.,8,.,.,.
COc1ccc(Nc2nnc(SCC(=O)N(CC(C)C)C3CCS(=O)(=O)C3)s2)cc1 (configuration not stated),.,4,7.1µM*,.,-24%
COc1ccc(NC(=O)c2ccc(Oc3ncccn3)cc2)cc1,-5%,-3,8.9µM*,6%,-1%
N#Cc1ccc(-c2ccc3c(c2)OCO3)nc1SCC(=O)Nc1ccccc1Cl,.,-2,.,.,.
O=C(CSc1nnc(-c2cccc(Cl)c2)o1)Nc1ccc2c(c1)OCCO2,13%,-3,7.9µM*,?,i
Cc1ccc(OCC(=O)Nc2ccc(Cl)cc2)c([N+](=O)[O-])n1,14%,-4,11µM*,?,-64%
O=C(Cn1nc(C(=O)O)c2ccccc2c1=O)Nc1c(F)cccc1F,.,-1,.,.,.
CCn1nnnc1SCC(=O)Nc1ccc2c(c1)OCCO2,-26%,2,74%,10µM*,-5%[57.5 µM]
CCOC(=O)c1oc2ccc(/C=N/O)c(Cl)c2c1C,-8%,0,7.1µM*,7%,i
CC(C)(C)C(=O)NC(NC(=O)C(C)(C)C)c1ccc(F)cc1,.,-6,.,.,.
O=C(CCCOc1ccc(Cl)cc1)N1CCCCC1,0%,-7,13µM*,?,i
COc1ccccc1CC(=O)NCc1csc(-c2cccs2)n1,-10%,-5,11µM*,-5%,-14%
SMILES,RGS4 inh,LDHA inh,BRCA1 expr act,p53 reactivation,PTHR1 ag
O=C(NC(=S)Nc1ccccc1Br)C1CCCC1,-32%,-2,?,28µM*,-15%
c1ccc(Cc2nc(-c3ccccn3)no2)cc1,-11%,5,5µM*,29%,-14%[57.5 µM]
CC1(NC(=O)CCc2ncc(-c3ccccc3)o2)CCS(=O)(=O)C1 (configuration not stated),.,7,.,.,.
COc1ccccc1C(=O)COC(=O)Cc1coc2cc3c(cc12)CCC3,.,-9,.,.,.
Cc1sc(NC(=O)C2CCCCC2)c(C#N)c1-c1ccccc1,-23%,1,7.1µM*,?,i
N#Cc1ccccc1CN1CCSc2ccccc21,.,-7,.,.,.
CCn1cnc2cc(NCc3cccs3)ccc21,-5%,-12,14µM*,2%,i
CCNC(=S)NCC12CC3CC(CC(C3)C1)C2,.,1,.,.,.
CC1CCC/C(=N\Nc2ccc(Cl)c(C(=O)O)c2)C1 (configuration not stated),1%,9,5µM*,?,-2%
Cc1cccc(NC(=O)COc2ncnc3ccc(Br)cc23)c1C,.,-31*,.,.,.
COc1ccc(-n2nc(C(=O)NCC(=O)N3CCN(c4ccccc4F)CC3)c3ccccc3c2=O)cc1,15%,-9,?,27%,-12%
CSc1ccccc1-c1nnc(-c2ccc(Cl)c(Cl)c2)o1,-10%[11.4 µM],-2,15%,?,-36%
COc1ccc(NC(=O)c2coc3ccccc23)cc1OC,-16%,-2,10µM*,12%,-7%[57.5 µM]
COc1ccc(-n2nc3ccc(NC(=O)c4ccccc4Br)cc3n2)cc1,.,0,.,.,.
CCOC(=O)NC(=O)/C(C#N)=C\Nc1ccc(Cl)cc1Cl,9%,-7,13µM*,13%,-15%
COc1ccc2cc(C(=O)OC(C)C(N)=O)c(C)nc2c1 (configuration not stated),.,-32*,.,.,.
CC(C)(C)c1ccc(Cn2cnc(-c3ccc([N+](=O)[O-])cc3)c2)cc1,-34%,6,-28%,28µM*,-27%
COCCNC(=O)COCc1cc(-c2ccc3c(c2)OCO3)on1,-6%,-2,51%,6%,i
COc1cccc(-c2nc(CS(=O)(=O)CC(=O)NCc3cccnc3)c(C)o2)c1,.,-34*,.,.,.
CCOc1ccccc1OCCOCCN1CCN(Cc2ccccc2)CC1,-18%,-31*,-8%,-2%,i
CC(=O)N1CCN(C(=O)Cn2ccc3cc(Br)ccc32)CC1,.,11,.,.,.
O=c1cc(N2CCCCC2)c2ccccc2o1,-16%,4,6%,-2%,i
O=[N+]([O-])c1ccc(N2CCN(c3ccccc3)CC2)nc1,11%,1,24%,4%,-16%
O=C(Cc1csc(-c2ccccc2Cl)n1)Nc1nc2c(s1)CCCCC2,.,2,.,.,.
CC1CCc2noc(NC(=O)c3cc(=O)c4cc(Br)ccc4o3)c2C1 (configuration not stated),.,-39*,.,.,.
SMILES,RGS4 inh,LDHA inh,BRCA1 expr act,p53 reactivation,PTHR1 ag
O=C(CCSc1ccccc1)NC1CCCCCC1,-1%,-12,7.1µM*,1%,-30%
O=C(CSc1nnc(-c2ccc(F)cc2)o1)N1CCCCC1,-8%,-7,8.9µM*,?,i
COc1ccccc1Nc1ccc(Nc2ccccc2OC)nn1,15%,1,5µM*,?,-34%
Cc1ccc(NC(=O)CCCC2CCCCC2)c(O)c1,-2%,-1,13µM*,28%,-5%
Cc1ccc(-c2cc(C(=O)Nc3ccccn3)c3ccccc3n2)s1,.,16,.,.,.
CN(CC(=O)Nc1ccc(Cl)cc1)CC(=O)N1CCC(Cc2ccccc2)CC1,.,4,.,.,.
CCCCc1ccc(NC(=O)C2CCCO2)cc1 (configuration not stated),2%,-2,1.4µM*,.,-16%[57.5 µM]
O=C1ON=C(c2ccccc2[N+](=O)[O-])/C1=C/c1cccc([N+](=O)[O-])c1O,-10%,-17,0%,?,i

# Screening data deposited in PubChem BioAssay by National Center for Advancing Translational Sciences (NCATS).
